Compound activity deposited in PubChem by National Center for Advancing Translational Sciences (NCATS).
In the library only some 10% were active in any assay of this set; here they are far more common.
Six1-Eya2 blk: qHTS Assay for Inhibitors of the Six1/Eya2 Interaction; 0.56% of 360,000 active; Homeobox protein SIX1 (Homo sapiens) + Protein phosphatase EYA2 (Homo sapiens), …; AlphaScreen GST-Six1/His-Eya2 binding, biochemical; stronger effect = lower value; activity change, % (test concentration not listed); in the data active = activity change below about -65%; inconclusive = mostly about -30% to -63%; also: % is scaled to controls: 0 for no effect and ±100 for the full control effect
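AlphaScreen luminescence read after one hour at 37 °C in darkness. Pin-transferred compounds met GST-Six1 and His-Eya2 protein (5X stock 250 nM/500 nM) plus glutathione donor and Ni-chelate acceptor beads (5X, 50 ug/mL).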
G9a inh: qHTS Assay for Inhibitors of Histone Lysine Methyltransferase G9a | Histone-lysine N-methyltransferase EHMT2 (Homo sapiens), Q96KQ7 | Potency, µM (doses to about 102 µM), without a hit: at the highest dose activity, negative = inhibition, most hits filed as inhibitors | G9a H3K9 monomethylation, AlphaScreen, 2 h | 8.8% of 350,000 active | AID 504332, 2011; also: potency is read from the fitted curve at half-maximal effect; % is scaled to controls: 0 for no effect and ±100 for the full control effect; nearly all actives have a fitted effect of over 75% in size
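Enzyme 20 nM + cpd, 15 min RT; add b-H3K9 pep 500 nM / SAM 20 uM; 2 h RT; anti-H3K9me1 Ab 0.5 ug/mL + SA donor / anti-rabbit acceptor beads 20 ug/mL each, 10 min; AlphaScreen read.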
HP1b chromo inh: HTS for Inhibitors of HP1-beta Chromodomain Interactions with Methylated Histone Tails. AlphaScreen HP1-beta / biotin-H3K9me3 peptide binding. 0.56% of 390,000 active. Chromobox protein homolog 1 (Homo sapiens), P83916. Potency, µM (top dose mostly 114 µM), for the others: at the highest dose activity change, negative = inhibition, usual class: inhibitors; also: potency is read from the fitted curve at half-maximal effect; nearly all actives have a fitted effect of over 70% in size
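Compound inhibition of the preformed complex between 50 nM HP1-beta and 50 nM biotinylated H3K9me3 peptide was read by AlphaScreen. Buffer was PBS pH 7.4 with 0.01% Tween-20. Incubations ran 30 min at room temperature, with 10 ug/mL donor/acceptor beads.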
BAZ2B inh: qHTS Assay for Inhibitors of BAZ2B. Bromodomain adjacent to zinc finger domain protein 2B (Homo sapiens), Q9UIF8. AlphaScreen BAZ2B-H3K14Ac peptide displacement. Potency, µM (doses to about 114 µM), without a hit: top-dose activity change, negative = inhibition, actives largely listed as inhibitors. 4.4% of 360,000 active. AID 504333, 2011; also: potency is read from the fitted curve at half-maximal effect; % is scaled to controls: 0 for no effect and ±100 for the full control effect; nearly all actives have a fitted effect of over 60% in size
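AlphaScreen displacement of biotin-H3(5-23)K14Ac peptide (50 nM final) from BAZ2B (50 nM final) in PBS pH 7.4, 0.01% Tween-20; complex preformed 30 min RT, then compounds (top 110 uM) 30 min RT, beads 20 min dark.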
CtBP-E1A blk: qHTS Assay for Inhibitors of the CtBP/E1A Interaction | CtBP / adenovirus E1A interaction (AlphaScreen) | AlphaScreen GST-E1A/His-CtBP binding, 1536-well; stronger effect = lower value | activity change, % (test concentration not listed) | 0.49% of 340,000 active | AID 651724, 2012; in the data active = activity change below about -65%; inconclusive = mostly about -30% to -63%; also: % is scaled to controls: 0 for no effect and ±100 for the full control effect
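AlphaScreen with 125 nM GST-E1A and 125 nM His-CtBP (5X stocks) in Tris pH 8.0, 300 mM NaCl, BSA, Tween 20, TCEP. Compounds preincubated 2 h at 37 deg C, then glutathione donor/nickel acceptor beads added for 1 h at 37 deg C in dark.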
JMJD2A Tudor: qHTS Assay for Inhibitors of JMJD2A-Tudor Domain; AID 504339, 2011; AlphaScreen JMJD2A-Tudor / H3K4me3 peptide binding; Potency, µM (series often up to 114 µM), for inactives: at the top dose activity change, negative = inhibition, most hits filed as inhibitors; 4.4% of 390,000 active; also: potency is read from the fitted curve at half-maximal effect; % is scaled to controls: 0 for no effect and ±100 for the full control effect; nearly all actives have a fitted effect of over 50% in size
Target sequence (O75164 whole entry, looked up, the tested form may be a part): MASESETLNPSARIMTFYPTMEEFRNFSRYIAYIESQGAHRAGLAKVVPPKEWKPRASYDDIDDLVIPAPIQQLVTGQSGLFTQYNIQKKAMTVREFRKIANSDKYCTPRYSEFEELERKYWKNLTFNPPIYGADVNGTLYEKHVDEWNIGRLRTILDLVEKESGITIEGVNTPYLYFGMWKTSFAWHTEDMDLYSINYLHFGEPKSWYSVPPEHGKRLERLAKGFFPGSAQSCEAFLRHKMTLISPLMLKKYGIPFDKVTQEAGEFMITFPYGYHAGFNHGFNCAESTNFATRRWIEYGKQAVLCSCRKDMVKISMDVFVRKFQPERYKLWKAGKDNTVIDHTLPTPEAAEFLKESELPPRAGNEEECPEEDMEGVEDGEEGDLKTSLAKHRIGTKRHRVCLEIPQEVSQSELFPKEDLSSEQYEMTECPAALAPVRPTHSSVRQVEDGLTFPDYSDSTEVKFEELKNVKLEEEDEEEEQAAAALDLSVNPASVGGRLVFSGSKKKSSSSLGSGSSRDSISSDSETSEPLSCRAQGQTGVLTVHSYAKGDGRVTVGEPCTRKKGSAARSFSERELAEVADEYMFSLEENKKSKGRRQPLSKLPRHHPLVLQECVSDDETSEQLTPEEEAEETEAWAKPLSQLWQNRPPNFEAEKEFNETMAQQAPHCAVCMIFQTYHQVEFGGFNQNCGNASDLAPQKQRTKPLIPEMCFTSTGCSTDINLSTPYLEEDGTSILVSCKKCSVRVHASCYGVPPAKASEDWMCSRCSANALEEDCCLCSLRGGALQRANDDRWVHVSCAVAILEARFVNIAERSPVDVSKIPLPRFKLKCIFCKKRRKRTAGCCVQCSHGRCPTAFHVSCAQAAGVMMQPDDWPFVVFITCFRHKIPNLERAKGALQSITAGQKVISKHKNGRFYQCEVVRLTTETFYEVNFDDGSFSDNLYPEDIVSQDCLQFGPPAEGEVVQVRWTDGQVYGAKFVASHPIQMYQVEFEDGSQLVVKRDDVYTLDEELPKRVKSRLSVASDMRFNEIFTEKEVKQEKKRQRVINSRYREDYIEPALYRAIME
Numbers without * were called inactive; u = inconclusive; x = no result shown; [ ] = dose if it differs, or a comment. Unless noted, calls follow the shape of the dose curve; as a rule, active = well fitted inhibition curve with a large enough effect; inconclusive = small, poorly fitted or top-dose-only effect; inactive = no such curve, though single readings can be large or run the other way.

SMILES | Six1-Eya2 blk | G9a inh | HP1b chromo inh | BAZ2B inh | CtBP-E1A blk | JMJD2A Tudor
Cc1ccc(CN(c2ccc(C(=O)Nc3cccnc3)cc2)S(C)(=O)=O)cc1 | -2 | -3%[12.7 µM] | -4% | -1% | -3 | -28%
CCCN1C(=O)/C(=C2/C=Cc3ccccc3N2CC)SC1=S | -76* | 3.2µM* | 3.2µM* | 2.8µM* | -76* | 5.6µM*
Oc1ccc(O)c(Cc2nc3ccccc3s2)c1 | -4 | 10µM* | 20µM* | u | -19 | 13µM*
CC(=O)Nc1cccc(-c2cnc(N)c(C(=O)c3cccnc3)n2)c1 | -28 | x | 37% | x | u | -21%
COc1ccc(C(c2c(NC(=O)c3ccco3)sc(C)c2C)N2CCOCC2)cc1 (centres undefined) | 3 | u | -14% | -8% | -2 | u
COc1ccc(CCNC(=O)C/C(C)=N/NC(=O)COc2ccc(C)cc2Br)cc1OC | 2 | -4% | 21% | -27% | 0 | -13%
C=CCn1c(N)c(C(=O)NCCC2=CCCCC2)sc1=S | -22 | u | u | 40µM* | u | u
Cc1[nH]c2ccc(-c3n[nH]c(=S)n3-c3ccccc3)cc2c1C | -13 | 1.6µM* | u | -10% | -19 | 56µM*
Cc1ccc2c(c1)c1c3n2CCN(CC#N)C3CCC1 (centres undefined) | -7 | 6%[59 µM] | 29% | u | -9 | -21%
COc1ccc(C)cc1NC1(c2ccccc2)C(=O)c2ccccc2C1=O | x | 13µM* | u | u | x | 28µM*
O=C(CSc1nnc(-c2cccnc2)o1)Nc1nccs1 | -71* | 21% | 48% | u | u | u
CC1CSc2nc3sc4c(c3c(=O)n21)CCCC4 (centres undefined) | 4 | 20µM* | 42% | -2% | 2 | -30%
COc1c(Cl)cc(C(=O)NN)cc1Cl | 2 | x | 30% | 4% | -1 | -4%
COC(=O)[C@@]1(Cc2ccc(OC)cc2)[C@H]2c3cc(C(=O)N4CCCC4)n(Cc4ccc(C)o4)c3C[C@H]2CN1C(=O)c1ccccc1 | x | 79µM* | x | 40µM* | x | x
Cc1ccc([N+](=O)[O-])cc1S(=O)(=O)NCCc1cn2ccccc2n1 | -3 | x | 29% | -23% | -8 | -15%
Cc1cccc(OC(C)C(=O)Nc2ccc(N3CCCCC3)cc2)c1 (centres undefined) | -27 | 22µM* | -22% | u | -20 | u
Cc1ccc(Nc2cc(C(=O)NC3CCCC3)c3ccccc3n2)cc1C | x | 5%[59 µM] | 18% | 6% | x | -6%
CCOc1ccc(CN(C)c2ccc(S(=O)(=O)N3CCN(C)CC3)cc2[N+](=O)[O-])cc1OC | -18 | -9%[12.7 µM] | -16% | u | -9 | u
S=c1[nH]nc(COc2ccc(Cl)cc2Cl)n1-c1ccccc1 | -3 | 10µM* | 30% | -30% | -14 | -34%
O=C(Cc1ccc(NC(=O)N2CCCCc3ccccc32)cc1)NCc1ccccc1Br | x | -2%[59 µM] | 23% | -18% | x | -14%
CCOC(=O)C1CCCN(Cc2nc(N)nc(Nc3ccc(Cl)cc3)n2)C1 (centres undefined) | -7 | u | 32% | 50µM* | -11 | 18%[11.4 µM]
CC(C)(C)C1CCC(C(=O)OCC(=O)N2CCOCC2)CC1 (centres undefined) | 2 | 3%[59 µM] | 54% | 13% | 8 | 1%
O=C1NC(=S)/C(=C\c2ccc(-c3ccccc3Cl)o2)S1 | -29 | 10µM* | u | 18µM* | 4 | 45µM*
O=c1ccc2c(-c3ccccc3)c3ccc(O)cc3oc-2c1 | 10 | 74% | u | 15% | 14 | -29%
Cc1ccccc1-n1c(SCC(=O)N2CCN(c3ccccn3)CC2)nnc1N1CCOCC1 | 9 | 2%[2.33 µM] | 15% | -4% | 0 | -8%
SMILES | Six1-Eya2 blk | G9a inh | HP1b chromo inh | BAZ2B inh | CtBP-E1A blk | JMJD2A Tudor
CCOc1ccc(NC(=O)CC2Nc3cccc4cccc(c34)NC2=O)cc1 (centres undefined) | x | u | 22% | -29% | x | u
Cc1nnsc1C(=O)Oc1ccc(Cl)cc1 | x | 13µM* | 3% | 7% | x | -3%
CCOC(=O)c1c(-c2ccc(OC)cc2)csc1NC(=O)C1CCCO1 (centres undefined) | 4 | 13µM* | -11% | 4% | 0 | -6%
CC(Oc1cccc(Cl)c1)C(=O)Nc1ccccc1N1CCCC1 (centres undefined) | -22 | 50µM* | -4% | -7% | -15 | u
CCOC(=O)c1sc(NC(=O)c2cncc(Br)c2)nc1C | x | 7%[59 µM] | x | 7% | x | x
CC(C)(C)c1ccc(C2Sc3ccccc3NC3=C2C(=O)c2ccccc23)cc1 (centres undefined) | x | 10µM* | u | 8.9µM* | x | 25µM*
COc1ccc(NC(=O)Cc2coc3cc(C)c(C(C)C)cc23)cc1S(=O)(=O)N1CCOCC1 | -11 | 10µM* | 8% | u | -12 | -30%
COc1ccc(CNC(=O)C(c2ccc(C)o2)N(C(=O)c2snc(C(N)=O)c2N)c2ccccc2OC)cc1 (centres undefined) | -7 | 50µM* | -14% | -15% | 4 | -15%
CCN(CC)CCC(c1ccc(N(C)C)cc1)c1c(OC)cc(OC)c2c1OC(=O)CC2c1ccc(OC)cc1 (centres undefined) | x | x | u | x | x | 16µM*
COC(=O)c1cc2occc2n1CC(=O)Nc1ccc(C(C)C)cc1 | x | 1%[59 µM] | 35% | -4% | x | -4%
CCOC(=O)C1=CCN(S(=O)(=O)c2ccccc2Cl)C1c1cccc(F)c1 (centres undefined) | 2 | x | x | x | 4 | x
CCOc1ccc(S(=O)(=O)N2Cc3ccccc3CC2C(=O)O)cc1 (centres undefined) | 18 | 50µM* | 26% | u | 12 | 3%[11.4 µM]
CCOC(=O)c1ccc(N2C(=O)CC(N3CCCC(C)C3)C2=O)cc1 (centres undefined) | -3 | 10µM* | 40% | 4% | 1 | -6%
COc1ccc(-c2cc(C)no2)cc1S(=O)(=O)N1CC(C)Oc2ccccc21 (centres undefined) | x | -20%[59 µM] | 14% | u | x | -18%
C=CCN1C(=O)c2ccccc2C1(O)Cc1ccccc1 (centres undefined) | 5 | -1% | 59% | -14% | 5 | -14%
CCOC(=O)/C(=C\c1cccc(O)c1)c1nc2sc(C)c(C)c2c(=O)[nH]1 | -19 | 3.2µM* | 28µM* | -28% | 1 | 56µM*
COc1ccc2c(c1)C(c1cccs1)=NNC(c1ccncc1)=N2 | -16 | x | -8% | u | -1 | u
CCN(CC)c1ccc(/C=N/N2C(=O)c3ccccc3C2=O)c(O)c1 | 6 | u | 9% | 15% | -3 | -26%
C[C@@H]1CN([C@@H](C)CO)C(=O)c2cc(NC(=O)C3CCCCC3)ccc2O[C@@H](C)CCCCO[C@@H]1CN(C)C(=O)CCCN(C)C | 6 | x | x | x | 5 | x
